Results reported in PubChem BioAssay AID624330 (Southern Research Specialized Biocontainment Screening …, 2012).
Values joined by “and” are separate entries in the source; they are usually repeats but may differ in a detail not shown here. Equal values may be shown once. Out of some 340,000 compounds screened, about 2,100 (0.62%) were called active.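 The calls were made as follows: active = first-screen hits whose inhibition reached a set limit at any dose in the follow-up dose series; inconclusive = inhibition above the set first-screen limit but never retested; inactive = the rest.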 These entries were drawn from the full list. Measured potencies and affinities stand elsewhere.

molecular target: Rac GTPase-activating protein 1 (Homo sapiens) (UniProt Q9H0H5); experiment: blockers of MgcRacGAP-driven Rac1 GTP hydrolysis – biochemical, ADP Hunter fluorescence, primary and confirmatory, confirmation (AID 624330); settings: MgcRacGAP-stimulated Rac1 GTP hydrolysis, at 30 µM, hits give high values, GST-tagged Rac1 F28L mutant substrate;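 also: fluorescence reports GDP produced by GAP-driven GTP hydrolysis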
Sequence (Q9H0H5 whole entry, looked up): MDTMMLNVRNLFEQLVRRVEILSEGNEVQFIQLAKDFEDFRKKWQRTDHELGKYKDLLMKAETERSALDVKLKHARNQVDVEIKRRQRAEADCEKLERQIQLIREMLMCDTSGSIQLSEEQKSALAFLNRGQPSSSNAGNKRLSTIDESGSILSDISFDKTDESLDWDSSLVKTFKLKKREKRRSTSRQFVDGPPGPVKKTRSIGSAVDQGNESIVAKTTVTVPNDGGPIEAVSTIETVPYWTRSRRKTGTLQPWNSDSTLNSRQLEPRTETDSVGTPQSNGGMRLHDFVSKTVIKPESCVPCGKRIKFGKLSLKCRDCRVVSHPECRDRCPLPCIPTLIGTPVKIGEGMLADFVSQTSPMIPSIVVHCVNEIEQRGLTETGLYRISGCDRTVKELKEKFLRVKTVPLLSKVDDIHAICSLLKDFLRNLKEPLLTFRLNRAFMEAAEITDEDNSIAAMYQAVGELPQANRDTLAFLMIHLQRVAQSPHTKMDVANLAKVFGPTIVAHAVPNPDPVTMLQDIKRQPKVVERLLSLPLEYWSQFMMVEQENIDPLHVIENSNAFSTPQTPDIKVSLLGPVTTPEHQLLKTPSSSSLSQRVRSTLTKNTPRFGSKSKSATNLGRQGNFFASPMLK

inhibition, inactive:
O=c1c2cc(C(F)(F)F)ccc2sn1-c1ccccc1 24.6%
O=c1c2cc(F)ccc2sn1-c1ccc(F)cc1 30.6%
OCCOCCN1CCN(C(=S)Nc2ccccc2)CC1 6.01%
OCCOCCN1CCN(C2=Nc3ccccc3Sc3ccccc32)CC1 -0.15% and -4.72%
COC(=O)C1CCN(Cc2cn(Cc3ccccc3)nc2-c2cc3ccccc3o2)CC1 13.5%
COCCNC(=O)C(OC(=O)c1nsc(Cl)c1Cl)C(C)C (stereo not given) 10.9%
CCCN(CC(=O)Nc1cc(Cl)ccc1Cl)C(=O)c1ccc(N2CCCC2=O)cc1 3.44%
COc1cc(/C=N/NC(=O)c2cc(-c3cccc(Br)c3)nc3ccccc23)cc(OC)c1O 13.9%
Cc1nn(C)cc1/C=C1\SC(=S)NC1=O -1.15%
O=C1NC(=O)C(=Cc2ccc(Cl)cc2Cl)S1 7.66%
O=C1NC(=S)SC1=Cc1ccc(Cl)cc1 8.39%
Cc1cc(/C=C2\SC(=S)NC2=O)c(C)n1C 26.3%
O=C1NC(=S)SC1=Cc1ccc(F)cc1 15.8%
O=C1NC(=S)SC1=Cc1cc(Br)ccc1O 16.8%
Cc1cccc(NC(=O)CN2C(=O)NC(C)(c3ccc4c(c3)OCO4)C2=O)c1 (stereo not given) 3.23%
O=C(CSc1ncn[nH]1)N1CCN(c2nnc(-c3ccccc3)c3ccccc23)CC1 11.7%
Cc1cc(C)nc(N/N=C/C2=C(N3CCOCC3)C(=C/c3ccccc3)/CC2)n1 9.21%
COc1ccc(N=C2C(=O)N3c4c(cccc42)C(C)=CC3(C)C)cc1 13.7%
C=CCN(Cc1nc(-c2ccc(OC)cc2)no1)C(=O)c1ccc2c(c1)OCO2 2.96%
Cn1cccc1/C=N/N1CCN(Cc2ccccc2)CC1 23%
Clc1ccc(/C=N/N2CCN(Cc3ccccc3Cl)CC2)cc1 12%
CCN(CC)c1ccc(/C=N/N2CCN(Cc3ccccc3Cl)CC2)cc1 -3.36%
Cn1cccc1/C=N/N1CCN(Cc2cccc3ccccc23)CC1 25.4%
Cc1ccc(NC(=S)NCc2ccc3c(c2)cc(C)n3C)c(C)c1 9.16%
O=C(COC(=O)c1ccc(O)cc1)Nc1cccc(S(=O)(=O)N2CCCCC2)c1 5.81%
C=C(C)c1ccc(C(C)(C)NC(=O)N(Cc2ccccc2)Cc2ccco2)cc1 0.01%
C/C(=C/c1oc2ccc(O)cc2c1[N+](=O)[O-])N(C)C 14.9%
CC(=O)Oc1ccc2oc(/C=C/N(C)C)c([N+](=O)[O-])c2c1 16.9%
CCN(CC)S(=O)(=O)c1ccc(NC2=NS(=O)(=O)c3ccccc32)cc1 1.99%
O=S1(=O)N=C(Nc2ccc(N3CCOCC3)cc2)c2ccccc21 2.07%
CC1(C)CC(=O)C=C(Nc2ccc(F)cc2)C1 -10%
CC(=O)Nc1ccc(NC2=CC(=O)CC(C)(C)C2)cc1 7.91%
N#CCc1ccc(Oc2ccc([N+](=O)[O-])cn2)cc1 5.55%
Cc1oc(-c2ccccc2)nc1C(=O)OCC(=O)NCc1ccc(Cl)cc1 -0.87%
CCCCn1c(N)c(N(CC(C)C)C(=O)c2ccc(Cl)c(S(=O)(=O)N3CCCC3)c2)c(=O)[nH]c1=O 5.8%
COc1ccc(CN2CCCC(C(=O)N(C)Cc3ccccc3)C2)cc1OC (stereo not given) 27.7%
O=C(C1CCCN(Cc2ccc(Cl)cc2)C1)N1CCCCC1 (stereo not given) 24.9%
COc1ccc(CN2CCCC(C(=O)N3CCCCC3)C2)cc1 (stereo not given) 26.1%
O=C(C1CCCN(Cc2ccccc2)C1)N1CCCCC1 (stereo not given) 21.6%
COc1cccc(CN2CCCC(C(=O)N3CCCCC3)C2)c1 (stereo not given) 22.1%
CN(Cc1ccccc1)C(=O)C1CCCN(Cc2cccc(Cl)c2)C1 (stereo not given) 3.69%
O=C(NNC(=O)c1cc2ccccc2o1)c1ccncc1 3.59%
Cc1cc(C[n+]2ccsc2N)c2ncccc2c1 4.36%
NC(=O)CC(NC(=O)c1ccc(Br)cc1)c1ccc(N2CCN(c3ccccn3)CC2)c([N+](=O)[O-])c1 (stereo not given) 4.07%
O=C(NNC(=O)c1ccc([N+](=O)[O-])cc1)NC1CCCCC1 1.53%
CCCC1NC(=O)c2cccnc2-n2c1nc1ccc(Cl)cc1c2=O (stereo not given) 13.8%
Cc1ccc(N2C(=O)CCC2=O)c(C)c1 4.77%
Cc1ccc(C)c(N2CC(=O)N(c3cc(C)ccc3C)CC2=O)c1 1.32%
Cc1ccc(-n2c(C)cc(=O)cc2C)c(C)c1 6.02%
Cc1ccc(C)c(-n2nnc3ccccc3c2=O)c1 2.95%
COc1ccccc1NC(=O)C(C)n1cnc2c(oc3nc4c(cc32)CCCC4)c1=O (stereo not given) -4.17%
COc1ccc(/C=C2/CCCC(C(=O)C(F)(F)F)=C2O)cc1OC 6.67%
CCOC(=O)C(=O)Nc1cc([N+](=O)[O-])ccc1C 0.69%
COc1cc(C(=O)NCCCc2ccccc2)cc(OC)c1OC 5.75%
Cc1ccc(-c2cn3c(=S)[nH]nc3s2)cc1 22.2%
Cc1ccc(-c2n[nH]c(=S)n2C)cc1 14.7%
Cc1cc(CSc2ccccc2C(=O)O)on1 -2.15%
C/C(=N/NC(=O)c1ccc(-c2ccccc2)cc1)c1cc(O)cc(O)c1 14.9%
CC(=O)Nc1cc(S(=O)(=O)Nc2ccc(C)cc2)c(C)cc1C 11.6%
Cc1cc(C(=O)CCC(=O)N(C)CC(=O)Nc2c(Cl)cccc2Cl)c(C)s1 1.85%
C/C(=N\NS(=O)(=O)c1ccc(Cl)c([N+](=O)[O-])c1)c1cc2ccccc2o1 10.9%
CCOC(=O)c1ccc2c(c1)C1C=CCC1C(C(=O)OCC)N2 (stereo not given) 12.1%
CCOC(=O)C1Nc2ccc(C)cc2C2C=CCC12 (stereo not given) 10.5%
CC(=O)c1ccc2c(c1)C1C=CCC1C(c1ccncc1)N2 (stereo not given) 13%
O=C(O)c1ccc2c(c1)C1C=CCC1C(c1ccncc1)N2 (stereo not given) 9.53%
